# For some assays here: Results with a measured potency or affinity are listed apart.
# How the values were obtained:
# Set-up in all cases: scale not given: direction of the effect not stated beside the values
# [1] = biological target: Protein translocase subunit SecA (Escherichia coli (strain K12)) (UniProt P10408); assay: Assay to Identify E. coli SecA ATPase Inhibitors; format: functional; settings: 30 µM
# [2] = biological target: T1, Ubiquitin-activating enzyme e1, putative (Leishmania donovani (strain BPK282A1)) (UniProt E9BSI1); assay: Leishmania donovani Ubiquitin Activating Enzyme (LdE1); format: functional; settings: 30 µM
# T1 sequence (whole entry): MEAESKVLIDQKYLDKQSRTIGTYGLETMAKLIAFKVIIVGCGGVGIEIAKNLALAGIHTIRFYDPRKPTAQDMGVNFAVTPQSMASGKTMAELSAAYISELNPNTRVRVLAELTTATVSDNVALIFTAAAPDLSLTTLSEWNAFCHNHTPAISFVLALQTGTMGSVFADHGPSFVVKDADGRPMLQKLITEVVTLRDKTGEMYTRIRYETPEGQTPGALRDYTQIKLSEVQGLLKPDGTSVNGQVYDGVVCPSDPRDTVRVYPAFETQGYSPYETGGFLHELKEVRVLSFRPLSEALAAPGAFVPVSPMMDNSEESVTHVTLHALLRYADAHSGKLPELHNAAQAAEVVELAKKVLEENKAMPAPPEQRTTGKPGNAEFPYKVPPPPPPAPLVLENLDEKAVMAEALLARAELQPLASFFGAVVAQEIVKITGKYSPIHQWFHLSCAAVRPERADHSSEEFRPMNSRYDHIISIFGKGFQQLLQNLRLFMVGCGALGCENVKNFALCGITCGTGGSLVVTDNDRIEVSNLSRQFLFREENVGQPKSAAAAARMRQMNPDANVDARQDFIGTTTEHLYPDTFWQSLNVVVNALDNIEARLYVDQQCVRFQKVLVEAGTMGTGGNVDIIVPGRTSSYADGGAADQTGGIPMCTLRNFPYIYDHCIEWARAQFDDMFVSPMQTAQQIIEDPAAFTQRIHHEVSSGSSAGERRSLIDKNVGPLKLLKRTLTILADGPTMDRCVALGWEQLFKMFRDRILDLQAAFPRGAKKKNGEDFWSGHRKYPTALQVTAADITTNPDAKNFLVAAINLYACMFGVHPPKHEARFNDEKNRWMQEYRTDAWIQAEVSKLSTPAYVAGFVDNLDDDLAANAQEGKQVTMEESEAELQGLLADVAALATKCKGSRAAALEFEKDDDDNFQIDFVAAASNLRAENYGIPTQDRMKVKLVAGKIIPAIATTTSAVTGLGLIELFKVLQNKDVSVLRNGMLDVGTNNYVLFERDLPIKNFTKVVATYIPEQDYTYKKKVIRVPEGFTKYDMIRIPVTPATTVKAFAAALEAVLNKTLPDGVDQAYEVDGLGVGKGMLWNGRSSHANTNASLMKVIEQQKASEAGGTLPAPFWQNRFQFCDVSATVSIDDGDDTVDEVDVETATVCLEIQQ
# [3] = biological target: AMP-activated protein kinase, AMPK (Homo sapiens) (UniProt P54646+O43741+P54619+Q9UGJ0+Q9Y478+Q13131+Q9UGI9); assay: AMP-dependent Kinase enzyme assay. An in vitro enzyme assay that detects ADP turnover that is directly proportional to AMPK activity. This uses naive AMPK that is activated during the assay with MK-8722; format: functional; settings: 30 µM
# [4] = biological target: Sialic acid-binding Ig-like lectin 9 (Homo sapiens) (UniProt Q9Y336); assay: Hs-Siglec9 ALPHAscreen SOP 20170721; settings: 10 µM
# Sequence of Sialic acid-binding Ig-like lectin 9 (Homo sapiens) (Q9Y336 whole entry): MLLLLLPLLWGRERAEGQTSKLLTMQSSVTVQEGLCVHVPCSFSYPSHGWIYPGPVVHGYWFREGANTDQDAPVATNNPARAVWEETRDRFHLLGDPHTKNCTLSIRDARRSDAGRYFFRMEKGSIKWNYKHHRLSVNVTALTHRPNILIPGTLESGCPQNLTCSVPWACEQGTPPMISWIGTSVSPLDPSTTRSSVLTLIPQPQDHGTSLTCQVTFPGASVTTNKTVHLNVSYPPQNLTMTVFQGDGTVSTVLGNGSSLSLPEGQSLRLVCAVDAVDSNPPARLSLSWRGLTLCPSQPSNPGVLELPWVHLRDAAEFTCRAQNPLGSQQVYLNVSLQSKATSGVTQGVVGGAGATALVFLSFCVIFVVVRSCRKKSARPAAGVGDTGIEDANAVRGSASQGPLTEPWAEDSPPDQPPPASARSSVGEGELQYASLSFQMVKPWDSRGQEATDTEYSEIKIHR
# [5] = system: Trypanosoma cruzi; assay: Trypanosoma cruzi phosphomannomutase and mannose-1-phosphate guanylyltransferase assay; format: functional; settings: 10 µM
# [6] = biological target: T2, Arginase-2, mitochondrial (Homo sapiens) (UniProt P78540); assay: in vitro enzyme assay to detect the production of urea directly proportional to the activity of Arginase II; format: functional; settings: 33.3 µM; further: in the data most compounds retested in dose-response had high values
# T2 sequence (whole entry): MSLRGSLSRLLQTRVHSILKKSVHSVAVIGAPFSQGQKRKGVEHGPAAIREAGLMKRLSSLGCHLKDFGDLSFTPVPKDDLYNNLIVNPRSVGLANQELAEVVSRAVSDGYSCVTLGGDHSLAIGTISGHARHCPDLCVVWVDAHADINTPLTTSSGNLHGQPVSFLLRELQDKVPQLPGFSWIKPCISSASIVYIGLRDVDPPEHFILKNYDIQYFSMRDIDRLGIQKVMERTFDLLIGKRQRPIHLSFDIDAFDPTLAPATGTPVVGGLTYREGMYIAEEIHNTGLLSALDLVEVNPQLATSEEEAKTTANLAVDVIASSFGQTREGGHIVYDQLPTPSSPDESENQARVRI
# [7] = biological target: T3, Proteasome subunit beta (Trypanosoma cruzi) (UniProt O96673); assay: Trypanosoma cruzi proteasome chymotrypsin-like activity (TcProtChymo) assay.; further: in the data most compounds retested in dose-response had high values; format: functional; settings: 9.37 µM
# T3 sequence (whole entry): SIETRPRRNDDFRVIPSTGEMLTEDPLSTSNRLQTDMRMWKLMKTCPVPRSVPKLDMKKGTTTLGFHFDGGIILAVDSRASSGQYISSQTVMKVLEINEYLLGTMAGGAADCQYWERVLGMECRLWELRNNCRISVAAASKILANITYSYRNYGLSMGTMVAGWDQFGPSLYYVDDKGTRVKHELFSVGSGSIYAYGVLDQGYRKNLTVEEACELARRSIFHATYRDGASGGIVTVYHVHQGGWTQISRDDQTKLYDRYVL
# [8] = organism: Homo sapiens; assay: To identify inhibition of the IFN signalling (Jak-Stat) pathway via expression of an eGFP reporter gene under the control of an IFN-stimulated response element (ISRE) containing MxA promoter.; format: functional; settings: 30 µM
# [9] = biological target: T4, Tyrosyl-tRNA synthetase, putative (Trypanosoma cruzi (strain CL Brener)) (UniProt Q4DSP6); assay: Trypanosoma cruzi tyrosyl tRNA synthetase (TcYRS) _High Tyrosine SOP; format: functional; settings: 30 µM; further: in the data most compounds retested in dose-response had high values
# T4 sequence (whole entry): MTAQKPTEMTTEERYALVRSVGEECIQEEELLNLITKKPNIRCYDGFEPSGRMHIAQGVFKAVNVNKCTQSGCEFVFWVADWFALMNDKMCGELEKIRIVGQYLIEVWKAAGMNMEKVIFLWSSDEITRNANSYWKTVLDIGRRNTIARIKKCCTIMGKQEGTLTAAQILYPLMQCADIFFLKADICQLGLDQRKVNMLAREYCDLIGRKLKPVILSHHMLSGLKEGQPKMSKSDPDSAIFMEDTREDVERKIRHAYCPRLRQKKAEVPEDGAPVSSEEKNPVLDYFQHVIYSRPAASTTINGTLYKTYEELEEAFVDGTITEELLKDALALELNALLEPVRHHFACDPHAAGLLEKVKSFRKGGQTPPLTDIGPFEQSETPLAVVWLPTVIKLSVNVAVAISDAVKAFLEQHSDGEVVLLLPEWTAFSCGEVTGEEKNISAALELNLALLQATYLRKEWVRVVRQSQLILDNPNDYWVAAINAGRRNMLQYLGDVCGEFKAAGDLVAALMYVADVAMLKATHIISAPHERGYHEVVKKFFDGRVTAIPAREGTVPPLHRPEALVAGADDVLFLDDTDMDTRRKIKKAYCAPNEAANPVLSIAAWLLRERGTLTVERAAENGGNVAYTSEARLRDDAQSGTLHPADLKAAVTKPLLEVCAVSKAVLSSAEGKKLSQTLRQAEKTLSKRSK
# [10] = biological target: T4, Tyrosyl-tRNA synthetase, putative (Trypanosoma cruzi (strain CL Brener)); assay: Trypanosoma cruzi tyrosyl tRNA synthetase (TcYRS) SOP; format: functional; settings: 30 µM
# [11] = biological target: Chromo domain-containing protein 1 (Saccharomyces cerevisiae (strain ATCC 204508 / S288c) (Baker's yeast)) (UniProt P32657); assay: ScCHD-1 Enzyme Inhibition Assay; format: functional; settings: 30 µM; further: in the data most compounds retested in dose-response had high values
# Sequence of Chromo domain-containing protein 1 (Saccharomyces cerevisiae (strain ATCC 204508 / S288c) (Baker's yeast)) (P32657 whole entry, the tested form may be a part): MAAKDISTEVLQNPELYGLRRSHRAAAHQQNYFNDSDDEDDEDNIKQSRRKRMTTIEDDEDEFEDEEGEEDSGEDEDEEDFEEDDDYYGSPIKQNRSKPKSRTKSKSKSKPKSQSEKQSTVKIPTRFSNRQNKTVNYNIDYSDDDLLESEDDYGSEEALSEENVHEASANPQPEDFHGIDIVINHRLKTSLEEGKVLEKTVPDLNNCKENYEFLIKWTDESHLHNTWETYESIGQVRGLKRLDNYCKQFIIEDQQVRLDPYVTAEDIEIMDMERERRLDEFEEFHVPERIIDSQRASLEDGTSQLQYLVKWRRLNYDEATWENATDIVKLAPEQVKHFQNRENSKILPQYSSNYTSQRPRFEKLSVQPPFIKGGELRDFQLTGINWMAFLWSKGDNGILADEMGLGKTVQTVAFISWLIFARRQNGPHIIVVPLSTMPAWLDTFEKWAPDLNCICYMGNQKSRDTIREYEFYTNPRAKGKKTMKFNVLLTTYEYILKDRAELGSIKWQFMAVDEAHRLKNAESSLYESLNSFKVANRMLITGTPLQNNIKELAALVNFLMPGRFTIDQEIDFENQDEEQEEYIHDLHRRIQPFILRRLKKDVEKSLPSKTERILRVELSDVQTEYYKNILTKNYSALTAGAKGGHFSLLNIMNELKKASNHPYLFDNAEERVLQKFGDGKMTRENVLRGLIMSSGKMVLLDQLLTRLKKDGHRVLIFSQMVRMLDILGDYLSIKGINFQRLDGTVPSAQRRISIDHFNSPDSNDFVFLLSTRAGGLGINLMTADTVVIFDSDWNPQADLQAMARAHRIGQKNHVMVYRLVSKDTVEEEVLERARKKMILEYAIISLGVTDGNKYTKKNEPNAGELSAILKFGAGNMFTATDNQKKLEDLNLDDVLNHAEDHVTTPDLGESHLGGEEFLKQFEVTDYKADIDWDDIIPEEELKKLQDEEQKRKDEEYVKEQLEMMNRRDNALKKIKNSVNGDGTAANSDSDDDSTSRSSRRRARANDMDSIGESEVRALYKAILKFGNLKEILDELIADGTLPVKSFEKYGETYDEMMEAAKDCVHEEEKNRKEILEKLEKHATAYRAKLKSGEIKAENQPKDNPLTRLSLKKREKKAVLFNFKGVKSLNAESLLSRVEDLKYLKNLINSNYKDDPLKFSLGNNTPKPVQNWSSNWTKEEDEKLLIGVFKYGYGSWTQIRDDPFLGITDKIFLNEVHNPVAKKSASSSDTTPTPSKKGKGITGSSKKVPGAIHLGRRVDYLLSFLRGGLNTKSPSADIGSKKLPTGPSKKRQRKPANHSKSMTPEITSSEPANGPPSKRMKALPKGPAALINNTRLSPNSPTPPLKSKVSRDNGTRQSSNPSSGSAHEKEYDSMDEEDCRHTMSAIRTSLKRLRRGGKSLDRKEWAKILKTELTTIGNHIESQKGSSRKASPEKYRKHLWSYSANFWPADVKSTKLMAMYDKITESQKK
# Sequence of Protein translocase subunit SecA (Escherichia coli (strain K12)) (P10408 whole entry): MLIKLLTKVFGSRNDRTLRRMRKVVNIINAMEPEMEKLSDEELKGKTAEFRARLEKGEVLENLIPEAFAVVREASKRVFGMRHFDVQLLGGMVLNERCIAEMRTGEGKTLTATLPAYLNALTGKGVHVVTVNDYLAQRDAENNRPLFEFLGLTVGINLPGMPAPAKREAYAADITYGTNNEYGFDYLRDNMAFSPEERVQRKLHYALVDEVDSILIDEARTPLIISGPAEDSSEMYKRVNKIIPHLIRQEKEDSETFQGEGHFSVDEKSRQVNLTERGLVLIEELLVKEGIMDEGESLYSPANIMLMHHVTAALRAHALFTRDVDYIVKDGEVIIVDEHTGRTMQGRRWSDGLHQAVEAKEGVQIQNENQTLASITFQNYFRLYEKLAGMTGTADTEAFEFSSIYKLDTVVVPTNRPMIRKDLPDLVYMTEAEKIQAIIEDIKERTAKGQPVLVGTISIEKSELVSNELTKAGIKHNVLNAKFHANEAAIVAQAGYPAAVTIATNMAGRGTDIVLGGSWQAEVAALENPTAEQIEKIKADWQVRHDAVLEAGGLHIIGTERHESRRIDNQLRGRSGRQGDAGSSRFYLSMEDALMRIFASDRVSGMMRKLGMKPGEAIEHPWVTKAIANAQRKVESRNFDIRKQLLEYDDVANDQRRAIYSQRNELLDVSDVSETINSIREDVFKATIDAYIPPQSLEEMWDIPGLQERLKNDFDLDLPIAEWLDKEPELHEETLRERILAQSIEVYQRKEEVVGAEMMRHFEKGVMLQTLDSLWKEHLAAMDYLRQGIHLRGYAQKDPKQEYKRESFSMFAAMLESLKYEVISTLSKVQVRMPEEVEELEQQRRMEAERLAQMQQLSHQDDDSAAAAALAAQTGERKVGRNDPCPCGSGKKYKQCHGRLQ
Compound,Percent Effect [1],Percent Effect [2],Percent Effect [3],Percent Effect [4],Percent Effect [5],Percent Effect [6],Percent Effect [7],Percent Effect [8],Percent Effect [9],Percent Effect [10],Percent Effect [11]
Cc1nn(C)c(C)c1NC(=O)CCn1ncc2c(C)cccc21,-5.82%,7.79%,1.49%,9.37%,2.85%,9.65%,13.3%,5.45%,6.45%,13.6%,41.5%
Cc1cc(CN2CC[C@H]3C[C@H](C(=O)N4CCC(C)CC4)O[C@H]3C2)no1,-3.17%,10.8%,0.505%,-2.16%,-1.07%,2.87%,22.5%,-12.1%,0%,12.8%,-2.88%
CC(C)N1CCC(Cc2cc(-c3ccccc3C(=O)O)ncn2)CC1,-1.66%,52.7%,4.35%,-7.29%,-0.988%,2.09%,5.3%,17.4%,4.3%,6.49%,-7.12%
O=C(c1ccc[nH]1)N1CCC2(CC1)C(=O)Nc1ccccc12,-3.56%,16.2%,-2.52%,18%,6.35%,4.22%,10.7%,-3.84%,5.38%,23.5%,-5.84%
CC(C)n1c(=O)nc2n1C(=O)N(c1ccc(F)cc1)C2,-3.14%,13.2%,0.365%,6.05%,0.682%,-2.37%,13.9%,-9.89%,4.25%,7.79%,-5.52%
NC(=O)c1ccc2c(c1)nc1n2CCN(Cc2ccccc2)C1,-6.79%,15.8%,5.45%,5.68%,3.8%,-20.1%,12%,5.05%,4.25%,10.4%,6.79%
Cc1cnccc1N1CCCN(C(=O)CCCS(N)(=O)=O)CC1,-2.12%,5.48%,6.21%,1.68%,1.37%,15.4%,8.87%,-6.07%,2.15%,12.5%,0.551%
CN(Cc1cnccn1)C(=O)c1ccnc(OC2CCC2)c1,2.54%,-2.7%,1.16%,4.85%,0.193%,1.43%,1.9%,4.71%,-0.529%,4.88%,8.01%
Cc1cnn(CC2CCCN2C(=O)c2cc(C)no2)c1 (configuration not stated),-7.95%,5.26%,-9.36%,0.94%,-8.12%,0.36%,-4.65%,2.42%,-0.493%,-8.64%,10.5%
CC(O)CC(C)(C)CNC(=O)NCc1cccc(-n2ccnc2)c1 (configuration not stated),-3.71%,0%,-1.99%,-7.44%,-2.83%,-2.23%,-2.83%,18.3%,-1.07%,-1.24%,4.12%
COc1ncc(-c2nccn2CCN(C)C)cn1,-3.87%,-2.7%,-2.61%,1.15%,-0.965%,-3.81%,20.9%,2.02%,-2.65%,2.44%,-3.6%
CS(=O)(=O)c1ccc(NC(=O)N2CCc3sccc3C2)cn1,-2.17%,10.8%,4.69%,-4.04%,-3.71%,1.67%,18.3%,63.4%,5.94%,11%,13.6%
O=C1[C@@H]2CCN(Cc3ccoc3)C[C@@H]2OCCN1c1ccccc1,-5.21%,10.7%,13%,1.36%,-2.95%,8.16%,5.02%,5.67%,3.19%,11.5%,1.78%
CC(O)CN1CCN(C(=O)c2cn(-c3ccccc3Cl)nn2)CC1 (configuration not stated),-1.74%,10.8%,-3.04%,16.5%,2.44%,5.71%,4.21%,-2.08%,3.23%,13.6%,-4.02%
CN(Cc1cnn(-c2ccccc2)n1)CC1CCCN1c1cccnn1 (configuration not stated),-3.33%,-36.8%,3.24%,7.96%,5.7%,0.36%,-3.98%,8.95%,8.37%,13.6%,1.47%
O=S(=O)(c1cccs1)N1CC[C@H](O)[C@@H]1Cc1ccncc1,-3.12%,13.5%,9.88%,-0.784%,-4.79%,2.23%,22.9%,-0.0803%,4.32%,12.8%,-1.7%
CNc1oc(-c2ccc(OC)c(S(=O)(=O)N3CCCCC3)c2)nc1C#N,-1.33%,1.33%,15.5%,7.55%,-5.7%,-6.51%,9.98%,-4.26%,5.29%,2.56%,-9.36%
O=C(Nc1nncs1)NC1CCOc2ccccc21 (configuration not stated),-3.81%,2.74%,5.12%,-2.09%,-6.55%,-0.399%,9.85%,17%,2.08%,13.6%,-8.1%
O=C(C1CCC1)N1CCCC1c1nnc2n1CCCCC2 (configuration not stated),-0.546%,13.5%,-1.97%,-4.28%,2.34%,33.3%,9.89%,27.9%,11.9%,15.8%,2.32%
c1cnn(CC2CCCN2c2ncnc3ccsc23)c1 (configuration not stated),-0.167%,13.5%,3.45%,-4.74%,-8.08%,6.84%,8.8%,53.8%,7.92%,18.3%,-4.66%
CCC[C@@H]1CN(S(=O)(=O)c2ccc(C)c(F)c2)C[C@H]1N(C)C,-4.83%,2.67%,-4.64%,-1.02%,-8.86%,2.08%,16.2%,3.61%,1.64%,6.17%,-7.9%
N#Cc1cc(NC(=O)C2CC=CC2)ccc1N1CCC(O)CC1,-3.63%,2.7%,-2.38%,4.36%,-0.193%,1.91%,7.41%,0.178%,2.65%,7.32%,-2.26%
